Screening results: PubChem BioAssay, National Center for Advancing Translational Sciences (NCATS)
Only some compounds are listed: those with a hit (about 3.2% of all), similar ones and a draw of the others.
TRb-SRC2 inh = inhibitors of human thyroid hormone receptor beta-SRC2 interaction; P10828; TRbeta-SRC2 peptide binding, fluorescence polarization; receptor liganded with 1 µM T3; Potency, µM (titrated, usually from 106 µM), for inactives: top-dose activity change, negative = inhibition, most hits filed as inhibitors; 280,000 tested, 0.065% active;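 note: plate controls were bound peptide for no effect and peptide without receptor for full effect; nearly all actives have a fitted effect of over 50% in size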
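Fluorescence polarization of 20 nM Texas Red SRC2 peptide (20-aa NR interaction domain) bound to 0.6 uM human TRb ligand-binding domain, with 1 uM T3, after 5 hr at ambient temperature; inhibition seen as decreased polarization.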
Tau ThT inhib = tau fibrillization inhibition (ThT binding); P10636; recombinant tau K18 P301L, heparin-induced fibrillization, ThT fluorescence; Potency, µM (titrated, usually from 57.4 µM), without a hit: at the highest dose activity, negative = inhibition, actives largely listed as inhibitors; 270,000 tested, 2.1% active; note: nearly all actives have a fitted effect of over 55% in size
Target sequence (P10636 561-689 P618L limits assumed): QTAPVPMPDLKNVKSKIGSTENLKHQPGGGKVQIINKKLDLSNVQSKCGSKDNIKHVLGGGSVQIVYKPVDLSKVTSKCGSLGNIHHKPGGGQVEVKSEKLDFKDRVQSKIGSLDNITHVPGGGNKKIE
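Tau K18 P301L fragment (15 uM unlabeled plus 0.24 uM Alexa 594-labeled) in 100 mM sodium acetate pH 7 with compound, fibrillization induced by 20 uM heparin for 6 hr at 37 C. Thioflavin T (30 uM) added, fluorescence read after 1 hr (ex 450, em 510 nm).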
Tau fibril FP = blocks human tau fibril formation measured by polarization; P10636; K18 P301L tau heparin fibrillization, Alexa594 FP, 6 h; Potency, µM (doses to about 57.7 µM), for the others: at the top dose activity, negative = inhibition, usual class: inhibitors; 280,000 tested, 0.39% active; AID 1468; note: nearly all actives have a fitted effect of over 55% in size
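Heparin (20 uM) drove fibril formation of recombinant tau K18 P301L, 15 uM unlabeled with 0.24 uM Alexa 594 label, for 6 hr at 37 C in 100 mM sodium acetate pH 7. Fluorescence polarization (555/632 nm) read 1 hr after 30 uM ThT.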
TexasRed fluor = counter-screen for TRb-SRC2 inhibitors: fluorescence interference; TRb/SRC2 Texas Red total fluorescence interference; Potency, µM (doses to about 106 µM), for the others: at the top dose fluorescence change, negative = quenching; 280,000 tested, 0.29% active; AID 1479; active = well fitted curve in either direction with a large enough effect; inconclusive = small, poorly fitted or top-dose-only effect
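Human TRβ ligand-binding domain (0.6 uM) and Texas Red SRC2 peptide (20 nM) in Tris buffer with 1 uM T3 and 5% DMSO were incubated with pinned compound for 5 hr at ambient temperature. Total fluorescence was computed as S + 2P (555/632 nm).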
RGS12 GoLoco inh = RGS12 GoLoco-Gai1 interaction inhibition. Gai1:RGS12 GoLoco peptide FP, rhodamine, 10 min. Potency, µM (doses to about 61.6 µM), without a hit: at the top dose activity, negative = inhibition, most hits filed as inhibitors. 230,000 tested, 0.44% active; active = well fitted inhibition curve with a large enough effect, not every such curve was filed as active; inactive = no such curve, though single readings can be large or run the other way; note: nearly all actives have a fitted effect of over 30% in size
Target sequence (P63096 whole entry, looked up): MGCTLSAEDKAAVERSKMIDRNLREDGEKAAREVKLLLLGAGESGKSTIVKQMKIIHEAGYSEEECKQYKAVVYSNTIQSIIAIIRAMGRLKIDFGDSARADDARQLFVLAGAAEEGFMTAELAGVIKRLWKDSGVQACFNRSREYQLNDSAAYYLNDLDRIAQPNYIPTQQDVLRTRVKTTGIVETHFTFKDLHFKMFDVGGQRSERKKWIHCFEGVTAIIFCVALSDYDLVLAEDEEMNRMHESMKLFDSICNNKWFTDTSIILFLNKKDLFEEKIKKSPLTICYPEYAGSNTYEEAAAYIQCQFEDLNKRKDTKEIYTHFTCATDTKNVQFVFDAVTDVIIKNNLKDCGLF
Tau fluor counter = counter-screen for tau fibril formation inhibitors; AID 1463; Potency, µM (series often up to 57.7 µM), for inactives: at the top dose activity change, negative = decrease; 280,000 tested, 0.93% active; tau K18 P301L (four-repeat tau fragment) Alexa594 fluorescence, heparin fibrillization; note: nearly all actives have a fitted effect of over 55% in size
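Human K18 P301L tau (15 uM unlabeled plus 0.24 uM Alexa 594-labeled, final) in 100 mM sodium acetate pH 7 was mixed with compound and 20 uM heparin and incubated 6 hr at 37 C.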
* hit, by the source's call; ? = inconclusive; / = no result shown; ! = a repeat was not active; [ ] = dose if it differs, or a comment. Unless noted, calls come from the whole dose curve; as a rule, active = well fitted curve in the direction sought with a large enough effect; inconclusive = small, poorly fitted or top-dose-only effect, or another doubt; inactive = no such curve, though single readings can be large; an effect the other way counts as inactive or inconclusive. Unless noted, % is set by controls: 0 for no effect and ±100 for the full control effect; potency is the fitted concentration of half-maximal effect.

SMILES	TRb-SRC2 inh	Tau ThT inhib	Tau fibril FP	TexasRed fluor	RGS12 GoLoco inh	Tau fluor counter
COc1ccc(NC(=O)N2c3ccc(OC)cc3C(C)=CC2(C)C)cc1	-14.1%	31.6µM*	?	4.7%	-1.6%	?
CCOc1ccc(N2C(=O)C(Cl)=C(Nc3ccccc3O)C2=O)cc1	-19.2%	10µM*	?	0.0%	75.8%	?
CCN(CC)S(=O)(=O)c1ccc(N=NC2=C(O)CCCC2=O)cc1	39.8µM*	-10.7%	-1.9%	44.7µM*[fluorescent]	/	-10.0%
CCOc1ccc(C2C(C#N)=C(N)SC(N)=C2C#N)c(OCC)c1	4.7%	?	?	-2.4%	20.4%	?
COC(=O)CCC(=O)OC1(C)C(=O)C2=CN(Cc3ccc(OC)cc3)C(c3ccc(OC)cc3)=CC2=C(Br)C1=O (stereo unspecified)	0.4%[11.2 µM]	-16.0%[11.5 µM]	4.9%[11.6 µM]	-3.1%[11.2 µM]	26.4%[14.2 µM]	-16.7%[11.6 µM]
Oc1ccc(/C=C\c2cc(O)cc(O)c2)cc1	1.0%	14.1µM*	10.0%	-13.5%	6.9%	14.1µM*[quencher]
COc1ccc2c(c1)Cc1sc(NC(=O)c3ccco3)nc1-2	1.8%	?	6.8%	-10.1%	-8.6%	?
Oc1cc2c(cc1O)[C@@H](c1ccccc1)CNCC2	1.9%	1.5%	3.5%	-0.3%	12.6µM*	-4.5%
C/C(=N\NC(=O)c1nc2ccccn2c1C)c1cc2ccccc2o1	10.2%	?	3.9%	-0.5%	10.7%	-1.4%
Cc1ccc(Sc2ccc(/C=C3/C(=O)NN(c4ccccc4)C3=O)o2)cc1	-5.4%	12.6µM*	-13.0%	-1.1%	6.5%	?
CC(C)=CCC/C(C)=C/Cc1c(O)ccc(C(=O)/C=C/c2ccc(O)cc2)c1O	2.1%	20µM*	7.94µM*	-4.4%	3.2%	4.47µM*[quencher]
NCC(=O)N[C@@H](CCCN=C(N)N)C(=O)NCC(=O)N[C@@H](CC(=O)O)C(=O)N[C@@H](CO)C(=O)N1CCC[C@H]1C(=O)O	0.4%	/	/	-2.6%	/	/
NCC(=O)N[C@@H](CCCN=C(N)N)C(=O)NCC(=O)N[C@@H](CC(=O)O)C(=O)N[C@@H](CO)C(=O)O	2.6%	/	/	-1.2%	/	/
CC(O)COC(C)(C)C (stereo unspecified)	0.1%	/	/	-0.3%	-2.5%	/
Cc1ccc(Cl)cc1NC(=O)c1ccccc1OCC(=O)Nc1ccc(Cl)cc1	-7.7%	5.5%	?	-1.8%	8.8%	-26.6%
Cc1nc(-c2ccc(S(=O)(=O)NCc3ccc(F)cc3)cc2)co1	-0.5%	4.3%	-5.1%	-4.0%	/	-3.4%
O=C1[C@@H]2[C@H]3[C@H](O)[C@H](O)C/C(=N/OCc4ccccc4)[C@@H]3CC[C@H]2C(=O)N1c1ccc(F)cc1F	-2.8%[11.2 µM]	-6.3%[11.5 µM]	3.2%[11.6 µM]	0.0%[11.2 µM]	/	-5.3%[11.6 µM]
COc1cc(/C=C2/C(=O)NN(c3ccc(Cl)cc3)C2=O)ccc1OC(=O)c1ccco1	-2.8%	14.1µM*	4.8%	-9.0%	6.5%	?
CC(=O)C1(O)Cc2c(O)c3c(c(O)c2C(OC2CC(N)C(O)C(C)O2)C1)C(=O)c1c(O)cccc1C3=O (stereo unspecified)	25.1µM*	/	/	44.7µM*[fluorescent]	/	/
CN1/C(=C\C=[N+](C)c2ccccc2)C(C)(C)c2ccccc21	16.6%	?	0.1%	16.6%	3.98µM*	25.3%
N[C@@H](CSS(=O)(=O)O)C(=O)O	-14.2%	12.6µM*	17.8µM*	-1.2%	2.8%	-11.5%
C[C@H](c1ccccc1)N1C(=O)[C@H]2[C@@H]3[C@H](O)[C@H](O)CC(=O)[C@H]3CC[C@H]2C1=O	-0.4%[11.2 µM]	-7.1%[11.5 µM]	-1.0%[11.6 µM]	-3.5%[11.2 µM]	/	-9.7%[11.6 µM]
CC(C)c1cccc2c([Si](C)(C)C)c3c(nc12)-c1cccc(=O)n1C3	-3.5%	?	-14.3%	1.6%	13.1%	-28.9%
COc1ccc(NC(=O)N2CCN(c3ccc([N+](=O)[O-])cc3)CC2)cc1OC	-9.6%	8.91µM*	-4.4%	4.3%	1.9%	-23.4%
CCN(CC)CCNC(=O)c1cc2c(=O)[nH]c3ccc(C)cc3c2s1	-0.9%	-7.2%	-2.0%	-3.8%	/	-2.6%
SMILES	TRb-SRC2 inh	Tau ThT inhib	Tau fibril FP	TexasRed fluor	RGS12 GoLoco inh	Tau fluor counter
COc1cc(/C=N/N2C(C)CCCC2C)cc(Br)c1O (stereo unspecified)	-0.1%	-14.1%	1.4%	1.5%	-3.5%	-13.5%
COc1cccc(C2CC(=O)N3CN(C4CCCCC4)CSC3=C2C#N)c1 (stereo unspecified)	0.1%	35.5µM*	?	-1.2%	/	-23.6%
Fc1ccccc1	-2.2%	/	/	-1.4%	4.9%	/
COC(=O)c1ccc([C@H]2Nc3ccc(S(=O)(=O)Nc4ccc(C)cc4)cc3[C@H]3C=CC[C@H]32)cc1	5.1%	?	0.7%	-1.5%	/	?
O=C(Nc1ccc(F)cc1)C(=O)c1c(O)[nH]c2ccc([N+](=O)[O-])cc12	-5.5%	15.8µM*	2.0%	-4.7%	-9.3%	-27.3%
Cc1cccc2cccnc12	0.3%	/	/	-0.3%	-2.8%	/
COc1ccc(CCn2c(NN=C(C)C)nc3c2c(=O)[nH]c(=O)n3C)cc1	4.3%	22.4µM*	?	-3.0%	51.6%	?
Nc1nn2c(C(F)(F)F)cc(=O)[nH]c2c1N=Nc1cccc(F)c1	9.4%	7.94µM*	-14.9%	?	11.3%	?
CCCCCCCC/C=C\CCCCCCCC(N)=O	-1.3%	-15.9%	-0.3%	1.9%	22.4µM*!	-9.8%
O=C(O)c1c[nH]c2cc(OCc3ccccc3)ccc2c1=O	/	/	/	/	0.7%[14.2 µM]	/
CCOc1ccc(C2NC(=O)C(C#N)=C(S)N2c2ccc(C)cc2)cc1OC (stereo unspecified)	3.1%	31.6µM*	?	-3.6%	7.0%	-23.8%
O=C1C=C[C@@H](O)[C@H]2[C@@H]3C(=O)N(C[C@@H]4CCCO4)C(=O)[C@@H]3CC[C@H]12	-3.9%[11.2 µM]	-15.4%[11.5 µM]	2.3%[11.6 µM]	-2.7%[11.2 µM]	/	-15.3%[11.6 µM]
COc1ccc(N=C2S/C(=C\c3ccc(N4CCOCC4)o3)C(=O)N2CCc2c[nH]c3ccccc23)cc1	0.2%	14.1µM*	6.1%	-3.3%	218.9%	?
CCOc1ccc(NC(=O)/C=C/c2ccccc2)c([N+](=O)[O-])c1	1.1%	?	9.9%	-1.5%	8.1%	-16.0%
N#CCSc1nc(Nc2ccc3c(c2)OCO3)c2ccccc2n1	5.8%	-17.0%	2.5%	-3.6%	3.3%	?
CC(=O)OC[C@@H]1O[C@@H](O/N=C2/C[C@@H](O)[C@@H](O)[C@@H]3[C@@H]4C(=O)N(Cc5ccccc5)C(=O)[C@H]4CC[C@H]23)[C@H](OC(C)=O)[C@H](OC(C)=O)[C@@H]1OC(C)=O	0.6%[11.2 µM]	-13.4%[11.5 µM]	2.7%[11.6 µM]	-26.2%[11.2 µM]	/	-13.4%[11.6 µM]
CC1(C)CC(N2CCOCC2)=CC(=[N+]2CCOCC2)C1	0.3%	-0.8%	-3.7%	-3.0%	-36.0%	3.6%
COc1cc(OC)c(NC(=O)N2CCN3CCCCC3C2)cc1Cl (stereo unspecified)	4.1%	3.7%	1.0%	-1.6%	/	1.7%
Nc1nc(-c2ccccc2)c(N=Nc2cccc3ccccc23)s1	7.7%	2.82µM*	17.8µM*	-5.6%	4.4%	3.16µM*[quencher]
Cc1cc(N2CCN(C)CC2)nc2ccc(NC(=O)Nc3cccc(Cl)c3)cc12	-2.1%	14.1µM*	?	-19.0%	/	3.98µM*[quencher]
